Each compound was assayed on Plasmodium falciparum (assay: GSK_TCMDC: Inhibition of Plasmodium falciparum 3D7 in whole red blood cells, using parasite LDH activity as an index of growth. Test compounds present at 2uM).
Format: functional

Row | SMILES | Inhibition
1 | Cc1cc(NC(=O)c2cc(S(=O)(=O)N3CCCCC3)ccc2C)no1 | 95%
2 | COc1ccc2nccc([C@@H](O)CN3CCC(NC(=O)C(=Cc4ccc(Cl)cc4Cl)c4ccc(-c5ccccc5)cc4)CC3)c2c1 | 100%
3 | Cc1ccc(-c2csc(C)n2)c(C)c1 | 98%
4 | O=C(c1ccc(Cl)cc1)N1CCCC(C(=O)N(Cc2nnc(-c3ccccc3Cl)o2)C2CC2)C1 (centres undefined) | 95%
5 | CN(C)S(=O)(=O)c1ccc(Nc2nc(NCCC3C=NC=N3)nc3cc[nH]c(=O)c23)cc1 (centres undefined) | 96%
6 | Brc1cc(Br)c2c(c1)C(NCCCNC1CCNc3c(Br)cc(Br)cc31)CCN2 (centres undefined) | 98%
7 | CCc1sc(N2CCN(C)CC2)nc1C(=O)NCCc1ccc(Cl)c(Cl)c1.O=C(O)C(F)(F)F | 92%
8 | COc1cc2c(cc1O)[C@@H]1[C@H](O)[C@@H](O)C=C3CCN(C2)[C@H]31 [PSEUDOLYCORINE] | 90%
9 | COc1cc(Cc2cnc(N)nc2N)c2ccsc2c1OC.Cl | 92%
10 | CN1CCN(c2ccnc3cc4c(cc23)N(Cc2ccccc2)CC4)CC1 | 94%
11 | Cc1ccc2nc(-c3ccc(C(=O)NC4CCN(Cc5ccccc5)CC4)s3)[nH]c2c1 | 97%
12 | CC(C)CCn1c(Sc2ccc(C#N)c([N+](=O)[O-])c2)nnc1-c1cccc(Cl)c1 | 96%
13 | Cc1cc(NCCC(=O)NCCOc2ccccc2)nc(NCCOc2ccccc2)n1.O=C(O)C(F)(F)F | 92%
14 | Br.CC1(C)NC(N)=NC(=N)N1OCCSCCON1C(=N)N=C(N)NC1(C)C | 95%

Reference: ChEMBL document CHEMBL1157539, “Thousands of chemical starting points for antimalarial lead identification” (Nature, 2010)
